Data taken from the supplement of paper PMC7695840.

Key:
[1] = tested on: Staphylococcus aureus MW2 delta-mecA (mecA-); test: normalized GFP fluorescence (growth of mecA- strain) (fraction of control range); higher = more growth of mecA- strain; conditions: compound concentration: 150 uM; cefoxitin: subinhibitory; fluorescent label: GFP
Summary of the method: (§1)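 Two pre-induced S. aureus MW2 strains, one with the gene labeled by DsRed and one lacking it labeled by GFP, were mixed 1:1 in LB with a subinhibitory antibiotic dose set daily. The mix went at 5 µL/well onto 150 μM compound (1.5% DMSO) in 1536-well plates, single replicate, and grew unshaken 20 h at 37 °C, 90% humidity. DsRed (540/590) and GFP (485/520) values were scaled per plate between single-strain control medians, and plates with high untreated ratios or rows with DsRed/GFP >10 were left out.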

[2] = tested on: Staphylococcus aureus MW2 (mecA+); test: normalized DsRed fluorescence (growth of mecA+ strain) (fraction of control range); higher = more growth of mecA+ strain; conditions: compound concentration: 150 uM; cefoxitin: subinhibitory; fluorescent label: DsRed
Summary of the method: as §1

| Compound | normalized GFP fluorescence [1] | normalized DsRed fluorescence [2] |
| --- | --- | --- |
| O=C(Nc1c(Cl)cncc1Cl)c1ccc(OC(F)F)c(OCC2CC2)c1 [Roflumilast (Daxas)] | 0.368 | 0.773 |
| O.O.O.O.O.O.O.O.O.O.O.O.O.O.O.O.O.O.O.O.O=S(=O)([O][Al])OC[C@H]1O[C@@](COS(=O)(=O)[O][Al])(O[C@H]2O[C@H](COS(=O)(=O)[O][Al])[C@@H](OS(=O)(=O)[O][Al])[C@H](OS(=O)(=O)[O][Al])[C@H]2OS(=O)(=O)[O][Al])[C@@H](OS(=O)(=O)[O][Al])[C@@H]1OS(=O)(=O)[O][Al].[Al] | 0.405 | 0.842 |
| CC(=O)O[C@H]1C(=O)[C@@]2(C)[C@H]([C@H](OC(=O)c3ccccc3)[C@]3(O)C[C@H](OC(=O)[C@H](O)[C@@H](NC(=O)c4ccccc4)c4ccccc4)C(C)=C1C3(C)C)[C@]1(OC(C)=O)CO[C@@H]1C[C@@H]2O [Paclitaxel (Taxol)] | 0.188 | 0.669 |
| CN(C)CCC=C1c2ccccc2C=Cc2ccccc21 | 0.0981 | 1.21 |
| COc1cc(Nc2c(C#N)cnc3cc(OCCCN4CCN(C)CC4)c(OC)cc23)c(Cl)cc1Cl [Bosutinib (SKI-606)] | -0.0247 | 0.727 |
| COc1cc2nc(N3CCN(C(=O)c4ccco4)CC3)nc(N)c2cc1OC | 0.593 | 0.809 |
| NC[C@@H]1O[C@@H](O[C@H]2[C@H](O)[C@@H](O[C@H]3O[C@H](CO)[C@@H](O)[C@H](N)[C@H]3O)[C@H](N)C[C@@H]2N)[C@@H](O)[C@H](O)[C@H]1O | 0.472 | 0.795 |
| CCCCC(=O)O[C@H]1CC[C@H]2[C@@H]3CCc4cc(O)ccc4[C@H]3CC[C@]12C | 0.109 | 0.605 |
